In PubChem BioAssay (EPA / NIEHS):
Values joined by “and” are separate entries in the source; they are usually repeats but may differ in a detail not shown here. Equal entries are not always repeated. Where a structure was tested more than once in an assay, its records may differ in their call. Active and inactive are the calls of the source. How the source made its calls: active means hit-call score of the fitted dose curve at least 0.9, where 1 is the maximum; inactive means score below 0.9.

Tests used:
[1] = read-out: Collagen I, COL1A1 (gene 1277); experiment: BSK_hDFCGF_CollagenI: BioMAP Diversity Plus: hDFCGF Assay for Collagen I Biomarker Activity (AID 2284250); conditions: primary human foreskin fibroblasts
Outline: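 Collagen I quantified by ELISA 24 h after chemical dosing of human dermal fibroblast primary cells, with parallel SRB staining (0.1%, TCA-fixed, 560 nm) for overt cytotoxicity.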

[2] = read-out: Interferon-inducible T-cell alpha chemoattractant (ITAC), CXCL11 (gene 6373); experiment: BSK_hDFCGF_ITAC: BioMAP Diversity Plus: hDFCGF Assay for Interferon-inducible T-cell alpha chemoattractant (ITAC) Biomarker Activity (AID 2284251); conditions: primary human foreskin fibroblasts
Outline: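 I-TAC levels were read by ELISA on human dermal foreskin fibroblast primary cultures 24 h after dosing, analysed against DMSO in the positive direction. Cytotoxicity was assessed alongside by sulforhodamine B total-protein staining.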

[3] = read-out: Plasminogen activator inhibitor-1 (PAI1), SERPINE1 (gene 5054); experiment: BSK_KF3CT_PAI1: BioMAP Diversity Plus: KF3CT Assay for Plasminogen activator inhibitor-1 (PAI1) Biomarker Activity (AID 2284252); conditions: primary human keratinocytes with fibroblasts
Outline: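 PAI-1 levels quantified by ELISA after 24 h compound exposure of primary human skin keratinocytes co-cultured with fibroblasts. Activity is the gain relative to DMSO; cytotoxicity tracked in parallel cultures via SRB staining.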

[4] = read-out: Monocyte Chemoattractant Protein-1 (MCP1), CCL2 (gene 6347); experiment: BSK_IMphg_MCP1: BioMAP Diversity Plus: IMphg Assay for Monocyte Chemoattractant Protein-1 (MCP1) Biomarker Activity (AID 2284253); conditions: primary human endothelial cells with macrophages
Outline: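 ELISA readout of MCP-1 at 24 hours in IMphg co-cultures of venular endothelial cells and macrophages, normalised to DMSO; parallel cultures stained with sulforhodamine B for overt cytotoxicity.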

[5] = read-out: Interleukin-8 (IL8), CXCL8 (gene 3576); experiment: BSK_KF3CT_IL8: BioMAP Diversity Plus: KF3CT Assay for Interleukin-8 (IL8) Biomarker Activity (AID 2284254); conditions: primary human keratinocytes with fibroblasts
Outline: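 IL-8 by ELISA in primary human skin co-culture (keratinocytes plus fibroblasts) 24 h post-dose, DMSO as baseline. Cytotoxicity assessed in parallel by sulforhodamine B total-protein staining.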

[6] = read-out: Macrophage Inflammatory Protein-1 Alpha (MIP1a), CCL3 (gene 6348); experiment: BSK_IMphg_MIP1a: BioMAP Diversity Plus: IMphg Assay for Macrophage Inflammatory Protein-1 Alpha (MIP1a) Biomarker Activity (AID 2284255); conditions: primary human endothelial cells with macrophages
Outline: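 MIP-1a protein levels were quantified by ELISA after 24 h treatment of human endothelial cell–macrophage co-cultures, compared with DMSO. Parallel cultures were fixed with TCA and stained with 0.1% SRB to gauge overt cytotoxicity.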

[7] = read-out: Plasminogen activator inhibitor-1 (PAI1), SERPINE1 (gene 5054); experiment: BSK_MyoF_PAI1: BioMAP Diversity Plus: MyoF Assay for Plasminogen activator inhibitor-1 (PAI1) Biomarker Activity (AID 2284256); conditions: primary human lung fibroblasts
Outline: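 Human lung fibroblasts (MyoF system) were exposed to test chemicals for 24 h, then PAI-1 was quantified by ELISA. Activity was fitted in the positive (signal-gain) direction relative to DMSO vehicle as baseline.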

CD69, CD69 (gene 969) = experiment: BSK_IMphg_CD69: BioMAP Diversity Plus: IMphg Assay for CD69 Biomarker Activity (AID 2284257); conditions: primary human endothelial cells with macrophages
Outline: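 Readout is ELISA for CD69 in primary human venular endothelial cell/macrophage co-culture, taken at 24 h post-dosing. SRB staining of parallel cultures gauged overt cytotoxicity; signal increase versus DMSO defined activity.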

[8] = read-out: Eotaxin 3, CCL26 (gene 10344); experiment: BSK_BF4T_Eotaxin3: BioMAP Diversity Plus: BF4T Assay for Eotaxin 3 Biomarker Activity (AID 2284258); conditions: primary human bronchial epithelial cells with fibroblasts
Outline: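 ELISA measurement of Eotaxin-3 after 24 h chemical exposure in a bronchial epithelial/dermal fibroblast co-culture, with DMSO as baseline. Parallel SRB staining (0.1% SRB after 10% TCA fixation, 560 nm) flagged overt cytotoxicity.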

[9] = read-out: Monocyte Chemoattractant Protein-1 (MCP1), CCL2 (gene 6347); experiment: BSK_BF4T_MCP1: BioMAP Diversity Plus: BF4T Assay for Monocyte Chemoattractant Protein-1 (MCP1) Biomarker Activity (AID 2284259); conditions: primary human bronchial epithelial cells with fibroblasts
Outline: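 MCP-1 ELISA readout taken 24 h after dosing in the BF4T system (bronchial epithelial cells plus dermal fibroblasts). Parallel SRB total-protein staining flagged cytotoxicity; DMSO served as baseline, positive fitting direction.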

[10] = read-out: Intercellular Adhesion Molecule 1 (ICAM1), ICAM1 (gene 3383); experiment: BSK_BF4T_ICAM1: BioMAP Diversity Plus: BF4T Assay for Intercellular Adhesion Molecule 1 (ICAM1) Biomarker Activity (AID 2284260); conditions: primary human bronchial epithelial cells with fibroblasts
Outline: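 ICAM-1 levels measured by ELISA after 24 h chemical treatment of bronchial epithelial cell/dermal fibroblast co-cultures, read against DMSO baseline. Overt cytotoxicity checked in parallel cultures by sulforhodamine B staining.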

[11] = read-out: Interleukin-8 (IL8), CXCL8 (gene 3576); experiment: BSK_MyoF_IL8: BioMAP Diversity Plus: MyoF Assay for Interleukin-8 (IL8) Biomarker Activity (AID 2284261); conditions: primary human lung fibroblasts
Outline: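 IL-8 quantified by ELISA after 24 h compound exposure of primary human lung fibroblasts. SRB staining of parallel cultures flagged cytotoxicity; DMSO served as baseline.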

CD90, THY1 (gene 7070) = experiment: BSK_BF4T_CD90: BioMAP Diversity Plus: BF4T Assay for CD90 Biomarker Activity (AID 2284262); conditions: primary human bronchial epithelial cells with fibroblasts
Outline: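 CD90 levels by ELISA after 24 h treatment of human bronchial epithelial cell/dermal fibroblast cultures, analysed versus DMSO. Overt cytotoxicity checked in parallel cultures by sulforhodamine B staining.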

[12] = read-out: Interleukin-8 (IL8), CXCL8 (gene 3576); experiment: BSK_BF4T_IL8: BioMAP Diversity Plus: BF4T Assay for Interleukin-8 (IL8) Biomarker Activity (AID 2284263); conditions: primary human bronchial epithelial cells with fibroblasts
Outline: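 Human bronchial epithelial cells with dermal fibroblasts co-culture; IL-8 measured by ELISA 24 hours after dosing, fitted vs DMSO. Cytotoxicity tracked in parallel cultures by SRB total-protein staining.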

[13] = read-out: Interleukin-1 alpha (IL1a), IL1A (gene 3552); experiment: BSK_BF4T_IL1a: BioMAP Diversity Plus: BF4T Assay for Interleukin-1 alpha (IL1a) Biomarker Activity (AID 2284264); conditions: primary human bronchial epithelial cells with fibroblasts
Outline: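 ELISA read-out of IL-1α from bronchial epithelial cell/dermal fibroblast co-cultures 24 h after compound addition. Increases scored against DMSO negative control. Cytotoxicity monitored by sulforhodamine B staining of parallel cultures.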

Decorin, DCN (gene 1634) = experiment: BSK_MyoF_Decorin: BioMAP Diversity Plus: MyoF Assay for Decorin Biomarker Activity (AID 2284265); conditions: primary human lung fibroblasts
Outline: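 Decorin protein was quantified by ELISA 24 h after chemical addition to primary human lung fibroblasts and analysed as increase over DMSO. Cytotoxicity was tracked in parallel cultures by SRB total-protein staining read at 560 nm.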

KRT18 (gene 3875) = experiment: BSK_BF4T_Keratin818: BioMAP Diversity Plus: BF4T Assay for Keratin 818 Biomarker Activity (AID 2284266); conditions: primary human bronchial epithelial cells with fibroblasts
Outline: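 Keratin 8/18 levels quantified by ELISA after 24 h chemical treatment of bronchial epithelial cell/dermal fibroblast co-cultures, fitted in positive direction relative to DMSO. Parallel SRB staining tracks overt cytotoxicity.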

[14] = BSK_MyoF_SRB: Viability Assessment in the BioMAP Diversity Plus: MyoF Assay (AID 2284267); conditions: primary human lung fibroblasts;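 further: total protein by SRB absorbance in parallel cultures as cytotoxicity measure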
Outline: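 Cytotoxicity read-out: after 10% TCA fixation, parallel human lung fibroblast cultures were stained with 0.1% SRB at 24 h post-dosing and read at 560 nm; DMSO served as baseline.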

[15] = read-out: Matrix Metallopeptidase 1 (MMP1), MMP1 (gene 4312); experiment: BSK_MyoF_MMP1: BioMAP Diversity Plus: MyoF Assay for Matrix Metallopeptidase 1 (MMP1) Biomarker Activity (AID 2284268); conditions: primary human lung fibroblasts
Outline: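 Human lung fibroblasts (MyoF system) exposed to chemical for 24 h in 96-well format; MMP1 biomarker quantified by ELISA, with activity fitted in the positive direction relative to DMSO baseline.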

[16] = read-out: TIMP metallopeptidase inhibitor 1 (TIMP1), TIMP1 (gene 7076); experiment: BSK_MyoF_TIMP1: BioMAP Diversity Plus: MyoF Assay for TIMP metallopeptidase inhibitor 1 (TIMP1) Biomarker Activity (AID 2284269); conditions: primary human lung fibroblasts
Outline: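 Primary human lung fibroblasts, MyoF multiplex system; chemical exposure 24 h; TIMP-1 by ELISA; positive fitting direction vs DMSO control.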

Measured: AC50

NCC(F)(F)C(F)(F)C(F)(F)C(F)(F)C(F)(F)C(F)(F)C(F)(F)F
inactive: [1] | [2] | [3] | [4] | [5] | [6] | [7] | CD69, CD69 (gene 969) | [8] | [9] | [10] | [11] | CD90, THY1 (gene 7070) | [12] | [13] | Decorin, DCN (gene 1634) | KRT18 (gene 3875) | [14] | [15] | [16]
active: [2] 12.1 µM | [5] 13.5 µM | [9] 0.22 µM

OCCC(F)(F)C(F)(F)C(F)(F)C(F)(F)C(F)(F)C(F)(F)F
inactive: [3] | [4] | [5] | [6] | [7] | CD69, CD69 (gene 969) | [8] | [9] | [10] | [11] | CD90, THY1 (gene 7070) | [12] | [13] | Decorin, DCN (gene 1634) | KRT18 (gene 3875) | [14] | [15] | [16]
active: [1] 30 µM and 46.9 µM | [2] 55 µM and 57.4 µM | [6] 42.4 µM

C=C(C)C(=O)OCCC(F)(F)C(F)(F)C(F)(F)C(F)(F)C(F)(F)C(F)(F)F
inactive: all assays above

CCCCCCCCCCCCCC[N+](C)(C)C
active: [7] 3.69 µM | [11] 9.47 µM | Decorin, DCN (gene 1634) 28.4 µM | [14] 5.25 µM | [16] 3.32 µM
